Screening data as filed in PubChem.
ELG1 genotoxic: qHTS screen for small molecules that induce genotoxicity in human embryonic kidney (HEK293T) cells expressing luciferase-tagged ELG1 | HEK293T ELG1-luciferase reporter, luminescence, 16 h | Potency, µM (doses to about 46 µM), without a hit: at the top dose activity change, positive = activation, hits mostly activators | hit rate 1.3% among 330,000 | AID 504466, 2011; also: % of control where 0% means no effect; nearly all actives have a fitted effect of over 60% in size
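Step 1: seed 2,000 HEK293T ELG1-luciferase cells per well. Step 2: add compound or DMSO, incubate 16 hr at 37 °C. Step 3: ONE-Glo, 30 min at room temperature, read luminescence.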
Rab9 promoter act: qHTS Assay for Rab9 Promoter Activators. hit rate 2.8% among 320,000. AID 485297, 2010. Potency, µM (highest dose often 9.22 µM), without a hit: top-dose activation, negative = inhibition, usual class: activators. Huh7 Rab9 promoter-luciferase reporter, luminescence, 24 h; also: % of control where 0% means no effect; nearly all actives have a fitted effect of over 60% in size
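Cell-based reporter: Huh7 stable for Rab9 promoter-driven luciferase, plated in reduced-serum medium with 10% FBS at 1500 cells/well, compound-treated 24 h at 37 °C, luminescence read after 10 min reagent.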
FLuc counter: qHTS profiling assay for firefly luciferase inhibitor/activator using purifed enzyme and Km concentrations of substrates (counterscreen for miR-21 project); Luciferin 4-monooxygenase (Photinus pyralis), P08659; purified FLuc, Km substrates, luminescence inhibition; Potency, µM (highest dose often 57.5 µM), for the others: at the highest dose activity change, negative = inhibition, usual class: inhibitors; hit rate 6.9% among 360,000;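 also: plate controls were vehicle for no effect and reference inhibitor for full effect; nearly all actives have a fitted effect of over 55% in size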
Target sequence (P08659 whole entry, looked up): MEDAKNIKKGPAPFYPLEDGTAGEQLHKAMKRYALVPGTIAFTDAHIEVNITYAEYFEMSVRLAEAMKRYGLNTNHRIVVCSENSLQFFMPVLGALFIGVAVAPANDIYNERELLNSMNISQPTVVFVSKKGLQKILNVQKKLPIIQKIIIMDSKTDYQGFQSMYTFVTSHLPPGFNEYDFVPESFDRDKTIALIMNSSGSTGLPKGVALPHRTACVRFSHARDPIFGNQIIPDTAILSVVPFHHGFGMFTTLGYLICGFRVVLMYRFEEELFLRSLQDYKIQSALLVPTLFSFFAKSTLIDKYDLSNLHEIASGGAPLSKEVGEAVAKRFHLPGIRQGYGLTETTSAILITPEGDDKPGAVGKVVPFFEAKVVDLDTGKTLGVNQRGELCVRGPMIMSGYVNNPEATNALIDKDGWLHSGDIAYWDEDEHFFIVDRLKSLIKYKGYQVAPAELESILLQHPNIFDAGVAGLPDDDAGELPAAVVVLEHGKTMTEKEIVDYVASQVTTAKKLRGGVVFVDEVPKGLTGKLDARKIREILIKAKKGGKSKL
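Biochemical qHTS of compounds, final roughly 60 µM downward over six points, against 10 nM purified firefly luciferase using Km concentrations of substrates (10 uM D-luciferin, 10 uM ATP) in Tris acetate pH 7.5 buffer; luminescence output.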
SMN2 splice up: qHTS Assay for Enhancers of SMN2 Splice Variant Expression | HEK293 SMN2-luciferase splicing reporter, luminescence, 30-36 h | Potency, µM (top dose mostly 46.1 µM), inactives show at the highest dose activity change, positive = activation, actives largely listed as activators | AID 1458, 2008 | hit rate 2.8% among 210,000; also: % of control where 0% means no effect; nearly all actives have a fitted effect of over 55% in size
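HEK293 cells carry an SMN2 minigene-luciferase reporter in which exon 7 inclusion puts luciferase in frame. Cells were seeded at 2000 cells/well, attached for 10-12 hours, then exposed to compounds for 30-36 hours at 37C before ONE-Glo luminescence.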
ELG1 DNA repair: qHTS screen for small molecules that inhibit ELG1-dependent DNA repair in human embryonic kidney (HEK293T) cells expressing luciferase-tagged ELG1; Potency, µM (top dose mostly 46.1 µM), inactives show top-dose activity change, negative = inhibition, actives largely listed as inhibitors; AID 504467, 2011; HEK293T ELG1-luciferase reporter, luminescence, 16 h; DNA damage induced by 5-fluorouridine; hit rate 2.3% among 330,000; also: % is scaled to controls: 0 for no effect and ±100 for the full control effect; nearly all actives have a fitted effect of over 55% in size
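5-Fluorouridine DNA damage + compound/DMSO, 2,000 cells/well, 16 h, 37 °C/5% CO2. ONE-Glo, 30 min RT, luminescence. Readout = decrease in reporter signal.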
NPC1 prom act: qHTS Assay for NPC1 Promoter Activators; Huh7 NPC1 promoter luciferase reporter, 24 h; Potency, µM (series often up to 9.22 µM), inactives show at the highest dose activation, actives largely listed as activators; hit rate 2.4% among 320,000; AID 485313, 2010; also: % of control where 0% means no effect; nearly all actives have a fitted effect of over 60% in size
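Readout is luciferase luminescence, reflecting NPC1 promoter activation in stably transfected Huh7 cells after 24 h compound exposure at 37 °C in reduced-serum medium with 10% FBS.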
Numbers without * were called inactive; ? = inconclusive; nt = no result shown; [ ] = remark or other dose. Sampled rows, rich in hits. Any-hit rate of the full collection: about 9.2%. Calls follow the shape of the dose curve; as a rule, active = well fitted curve in the direction sought with a large enough effect; inconclusive = small, poorly fitted or top-dose-only effect, or another doubt; inactive = no such curve, though single readings can be large; an effect the other way counts as inactive or inconclusive. Potency is read from the fitted curve at half-maximal effect.

SMILES	ELG1 genotoxic	Rab9 promoter act	FLuc counter	SMN2 splice up	ELG1 DNA repair	NPC1 prom act
CN1CCN(c2nc(-c3cc4ccccc4o3)cs2)CC1	?	?	4.78µM*	12.6µM*	?	?
CCc1ccc(/C=C/C(=O)c2c(C)cc(C)[nH]c2=O)cc1	-52.0%	-10.0%	?	-76.2%	20.6µM*	-5.0%
Cc1cc(OC(=O)c2ccccc2Cl)cc(=O)n1C	-1.2%	-2.2%	15.1µM*	13.0%	?	-1.5%
CCC(=O)N1CCc2cc(Br)cc(S(=O)(=O)N3CCCC(C(=O)NCc4ccccc4)C3)c21 (stereo not drawn)	nt	nt	-2.0%	-18.2%	nt	nt
O=C(O)C(C(=O)/C=C/c1ccco1)=C1SCCS1	6.8%	-3.6%	?	-58.4%	24.7%	14.4%
Cc1cc(C(=O)CN2C(=O)NC3(CCCc4sccc43)C2=O)c(C)n1-c1ccccc1 (stereo not drawn)	-0.9%	12.4%	16.9µM*	9.8%	?	8.9%
C/C(=N\NC(N)=O)c1ccc(-n2ccnc2)cc1	5.7%	1.4%	-1.4%	-2.7%	21.8%	-4.6%
N/C(Cc1ccc([N+](=O)[O-])cc1)=N\OC(=O)c1ccccc1Br	1.7%	-0.6%	-14.9%	-1.0%	-9.8%	1.0%
Cc1cc(/C=C2/C(=N)N3C(=NC2=O)SN=C3S(C)(=O)=O)c(C)n1-c1ccccc1F	-3.2%	3.16µM*	0.301µM*	12.6µM*	?	3.16µM*
O=C(COc1cccc2cccnc12)N/N=C/c1ccc(O)cc1	-5.2%	1.4%	16.9µM*	12.0%	15.2%	-3.8%
O=C(Nc1ncccn1)c1cc(-c2cccc(Br)c2)nc2ccccc12	-8.2%	-4.2%	26.9µM*	-15.0%	?	0.1%
COc1cc(-c2cc(C(=O)N3CCN(c4ccccn4)CC3)c3ccccc3n2)cc(OC)c1OC	-5.4%	-6.1%	-0.3%	18.2%	8.2µM*	-3.7%
Cc1ccc(S(=O)(=O)N2CCOCC2)cc1NC(=O)COC(=O)CNC(=O)c1ccc(C(C)(C)C)cc1	-1.8%	-2.4%	0.953µM*	?	?	-1.7%
O=c1c2c3c(sc2nc2n1CCCCC2)CCCCC3	?	3.55µM*	13.5µM*	11.2µM*	?	3.55µM*
COc1nc(-c2ccccc2)ccc1-c1noc(-c2ccccc2)n1	17.8µM*	2.82µM*	23.9µM*	?	?	3.98µM*
COc1ccc(NC(=O)Nc2cc(C(=O)NCc3ccc(C)cc3)ccc2N2CCCC2)cc1	nt	nt	2.1%	nt	nt	nt
Cc1ccc(-n2c(C)c(C)c3c(NCCCO)ncnc32)cc1	?	2.51µM*	19µM*	nt	?	2.82µM*
CCc1cccc(-n2c(=O)c3cccnc3n2CC(=O)NCc2ccccc2)c1	nt	nt	-15.0%	nt	nt	nt
CCOc1ccc2nc(N=NC3=C(O)CC(C)(C)CC3=O)sc2c1	-3.3%	-34.9%	?	-61.8%	?	17.5%
COc1cccc(NC(=O)c2c(F)cccc2F)c1	10.3µM*	?	?	nt	?	26.6%
O=C1c2ccccc2C(=O)N1CCCc1cn(C[C@H]2CC[C@H](Cn3cc(CCCN4C(=O)c5ccccc5C4=O)nn3)O2)nn1	-0.9%	nt	nt	nt	8.2µM*	nt
Cc1ccc(NC(=O)c2cccc(NC3=NC4CS(=O)(=O)CC4S3)c2)cc1C (stereo not drawn)	4.4%	-4.1%	13.5µM*	nt	?	1.3%
CCOC(=O)Cc1c(C(=O)OCC)nnc2c(-c3ccccc3)c(C)nn12	nt	nt	-18.4%	-1.8%	nt	nt
Cc1cc(C)c(C(=O)CN2C(=O)NC3(CCCCC3)C2=O)cc1C	11.5%	?	-2.6%	21.7%	?	16.2%
COc1ccccc1Cn1c(C(C)C)nc2ccccc21	-11.1%	-7.7%	1.8%	nt	?	-2.6%
SMILES	ELG1 genotoxic	Rab9 promoter act	FLuc counter	SMN2 splice up	ELG1 DNA repair	NPC1 prom act
COC(=O)c1cc(OC)c(OC)cc1NC(=O)c1ccc2c(c1)CCN2S(C)(=O)=O	nt	nt	-6.4%	2.7%	nt	nt
CCOC(=O)C(C(=O)Nc1nc2ccccc2s1)C1CCCCC1 (stereo not drawn)	-0.9%	2.4%	-0.6%	-19.5%	-4.6%	3.7%
Cc1c(NC(=O)c2cc(-c3ccccc3)on2)c(=O)n(-c2ccccc2)n1C	-7.0%	-3.9%	-1.3%	30.6%	4.0%	-3.5%
CCn1c(SCC(=O)c2ccc(O)c(O)c2)nnc1-c1ccccc1	20.6µM*	-7.9%	?	?	?	-1.8%
COC(=O)c1ccc2c(c1O)C(=O)c1ccccc1C2=O	?	13.9%	8.49µM*	-8.1%	?	10.7%
O=c1oc2ccccc2n1CCn1c2ccccc2c2nc3ccccc3nc21	4.2%	-4.2%	-0.1%	-33.8%	?	-2.9%
Cc1ccc(-c2cc(=O)c3cc(C)ccc3[nH]2)cc1	?	?	0.675µM*	2.24µM*	?	?
COCCCN1C(=O)c2ccc(C(=O)Nc3ccc(OC)cc3)cc2C1=O	8.1%	16.6%	8.49µM*	0.8%	1.0%	-4.8%
Cc1cccc(NC(=O)C(CCC(N)=O)NC(=O)OCc2ccccc2)c1 (stereo not drawn)	1.1%	1.0%	-2.3%	nt	10.1%	1.8%
CC(=O)Nc1ccc2nc(-c3cccs3)[nH]c2c1	?	2.51µM*	12µM*	?	?	?
COc1ccc(CCNC(=O)C(=O)NCC(c2cccs2)S(=O)(=O)c2cccs2)cc1 (stereo not drawn)	nt	nt	2.9%	nt	nt	nt
O=C(CN1CCN(c2ccccn2)CC1)Nc1ccc(OC(F)(F)F)cc1	-4.6%	-4.2%	-0.5%	nt	-12.4%	-0.6%
Cc1cnc(C(=O)Nc2ccc(C)c(S(=O)(=O)N3CCCCCC3)c2)cn1	-6.5%	0.2%	?	nt	-14.9%	-1.8%
CCn1c(SCC(=O)c2cc(C)n(C)c2C)nnc1-c1ccccc1	-0.1%	-0.7%	?	-2.6%	-4.3%	-0.6%
Cc1cc(N2CCC(C(=O)Nc3ccccc3Cl)CC2)n2nc(C)c(-c3ccc(Cl)cc3)c2n1	nt	nt	0.8%	0.4%	nt	nt
COc1ccc(-c2ccc(-c3nnc(-c4cc(OC)ccc4OC)o3)cc2)cc1	15.7%	0.9%	0.4%	-25.0%	?	-3.7%
O=C(Nc1ccc(C(F)(F)F)cc1)c1ccc2nc[nH]c2c1	-3.3%	18.5%	?	-1.4%	?	18.3%
Cc1cnc(NC(=O)c2ccc(-c3nc4ccccc4s3)o2)s1	-4.5%	13.4%	16.9µM*	0.3%	?	29.8%
COc1ccc(-c2nnc(-c3cc(OC)c(OC)c(OC)c3)o2)cc1OC	-9.6%	-0.5%	-2.6%	?	23.1µM*	-4.5%
O=C1CCCC/C1=C/Nc1ccc2c(c1)OCO2	?	3.55µM*	10.7µM*	?	?	2.82µM*
